In the library only some 2.9% were active in any assay of this set; here they are far more common.
ADAM10 inh: inhibits human ADAM10; AID 720582; 370,000 compounds, 0.62% hits; recombinant ADAM10, EDANS/DABCYL FRET peptide cleavage, 3 h; O14672; inhibition, % at 7 µM;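 active = inhibition above a per-campaign cutoff equal to the mean of compounds falling between control-based bounds plus 3 SD, cut at about 20% in these data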
PLC-beta3 inh: inhibitors of human phospholipase C beta3. Q01970. Purified PLC-beta3, fluorogenic substrate, fluorescence. inhibition, % at 12.2 µM. 370,000 compounds, 0.18% hits; in the data active = inhibition above about 11%
proKLK7 act: activators of human kallikrein-7 zymogen; P49862; purified proKLK7, EDANS-DABCYL substrate fluorescence; 100% is mature enzyme control, 0% vehicle; activation, % at 7 µM; 370,000 compounds, 0.9% hits;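 active = activation above the mean of all tested compounds plus 3 SD, computed per campaign excluding outliers beyond control limits, cut at about 13% in these data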
Target sequence (P49862 whole entry, looked up): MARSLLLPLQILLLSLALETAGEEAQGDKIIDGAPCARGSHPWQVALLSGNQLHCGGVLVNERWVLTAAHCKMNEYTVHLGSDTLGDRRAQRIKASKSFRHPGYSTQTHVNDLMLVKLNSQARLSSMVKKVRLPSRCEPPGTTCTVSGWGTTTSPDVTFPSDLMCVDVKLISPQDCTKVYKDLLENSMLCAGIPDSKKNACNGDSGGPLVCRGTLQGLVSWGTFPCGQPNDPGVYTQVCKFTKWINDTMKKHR
ADAM17 inh: ADAM17 inhibition, QFRET primary screen; P78536; recombinant ADAM17, EDANS/DABCYL FRET peptide cleavage; inhibition, % at 6.95 µM; 370,000 compounds, 0.83% hits;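 active = inhibition above the mean of compounds lying between control limits plus 3 SD, set per campaign, cut at about 8.5% in these data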
PLCg1 inh: PLC-gamma1 (human) inhibition, primary screen; 370,000 compounds, 0.84% hits; inhibition, % at 12.2 µM; AID 720700; purified PLC-gamma1, fluorogenic substrate, fluorescence; P19174; in the data active = inhibition above about 9.5%
ADAM10 ctr: inhibits human ADAM10 in ADAM17 exosite counter-screen; 2,900 compounds, 47% hits; shares compounds with ADAM17 inh; inhibition, % at 6.95 µM; recombinant ADAM10, EDANS/DABCYL FRET peptide cleavage, 3 h;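 active = mean inhibition over the triplicate runs exceeds the activity threshold set in the earlier primary screen, cut at about 20% in these data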
ADAM17 confirm: human ADAM17 inhibition, confirmation; recombinant ADAM17, EDANS/DABCYL QFRET peptide cleavage; shares compounds with ADAM17 inh; inhibition, % at 6.95 µM; 2,900 compounds, 65% hits;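 active = mean inhibition across replicates above the hit cutoff set in the primary screen, cut at about 8.5% in these data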
A number is an active result; – = inactive; · = no result given; ! = repeats disagree.

SMILES	ADAM10 inh	PLC-beta3 inh	proKLK7 act	ADAM17 inh	PLCg1 inh	ADAM10 ctr	ADAM17 confirm
Cc1ccc(Cn2cc(COC(=O)NCC(C)C)nn2)cc1	–	–	–	–	–	·	·
CCOc1ccc(N(CC(=O)NCCSc2ccccn2)S(C)(=O)=O)cc1	–	–	–	10	–	–	–
CC12CCC(=O)C=C1CCC1C2C(O)CC2(C)C(c3csc(N)n3)CCC12 (stereo not drawn)	–	–	–	–	–	·	·
COc1ccc(NC(=O)COC(=O)c2cc(=O)c3ccccc3o2)cc1OC	–	–	–	–	–	·	·
CCOC(=O)C1=C(CN2CCN(C(=O)c3ccco3)CC2)NC(=O)NC1c1ccc(F)cc1 (stereo not drawn)	–	–	–	–	–	·	·
COC(=O)c1ccccc1NC(=O)CSc1nc(Nc2ccccc2)nc(N2CCOCC2)n1	–	–	–	8.7	–	–	9.1
Cc1noc(C)c1C(=O)N(CC(=O)Nc1ccc(Cl)c(C(F)(F)F)c1)Cc1ccco1	–	–	–	–	–	·	·
C[C@H](CO)N1C[C@H](C)[C@@H](CN(C)S(=O)(=O)c2ccccc2)Oc2c(NC(=O)c3ccncc3)cccc2C1=O	–	–	–	11	–	–	–
CC(C)NC(=O)N[C@H]1C[C@@H]2O[C@H](CO)CC[C@@H]2O[C@@H]1CCc1ccc(-c2ccccc2F)cc1	–	–	–	–	–	·	·
CC1Sc2ccc(S(=O)(=O)CCC(=O)Nc3ccccc3Cl)cc2NC1=O (stereo not drawn)	–	–	–	9.3	–	–	–
CC(C)C[C@H]1CN([C@@H](Cc2ccc(O)cc2)CN2CCC[C@@H]2CN2C(=S)NC[C@@H]2Cc2ccccc2)C(=S)N1CCc1ccccc1	–	–	–	8.9	–	34	20
CCN(c1ccc(NC(=O)COC(=O)C2CCN(c3ccc(C(F)(F)F)cn3)CC2)cc1)C(C)C	–	–	–	8.9	–	37	18
CN1CC(=O)N(CC(=O)NCCc2ccc(F)cc2)c2ccccc2C1=O	–	–	–	–	–	·	·
O=C(Cn1nc(-c2ccccc2F)ccc1=O)Nc1ccc(S(=O)(=O)N2CCCCCC2)cc1	–	–	–	–	–	·	·
COC(=O)c1ccc2[nH]c(C3(O)CCCCC3)c(C)c2c1	–	–	–	11	–	–	–
O=C(C(=O)N1CCN(c2ccccc2)CC1)c1c[nH]c2ccccc12	–	–	–	–	–	·	·
O[C@H]1C[C@H](c2ccc(Cl)cc2)N(CC2CCCCC2)C[C@@H]1n1cc(C2CC2)nn1	–	–	–	–	–	·	·
Cc1ccc2cc(NC(=O)c3ccccc3C)ccc2n1	–	–	–	–	–	·	·
NC(=O)CC(NC(=O)c1ccc(Br)cc1)c1ccc(N2CCN(c3ccccc3)CC2)c([N+](=O)[O-])c1 (stereo not drawn)	–	–	–	–	–	·	·
CN(c1ccc(OCC(=O)OCC(=O)c2c(N)n(C)c(=O)n(C)c2=O)cc1)S(=O)(=O)c1ccc2ccccc2c1	–	–	–	9.3	–	23	10
COc1ccc(-n2c(SCC(=O)Nc3cc(C)c(NC(=O)c4ccccc4)cc3OC)nnc2-c2cccnc2)cc1	–	–	–	–	–	·	·
Cc1ccc(N2CC(C(=O)N/N=C/c3sccc3C)CC2=O)cc1 (stereo not drawn)	–	–	–	–	–	·	·
Cc1cccc(CCNC(=O)c2ccc3c(c2)ncn3C2CCCCC2)c1	–	–	–	–	–	·	·
Cc1ccccc1S(=O)(=O)N1[C@@H](c2ccc(Br)cc2)C(C(=O)O)=CC[C@H]1c1ccc(Cl)cc1	–	–	–	9.3	–	–	8.7
O=S(=O)(Nc1ccc(-c2nnc(SCc3ccc(Cl)cc3)o2)cc1)c1ccccc1	–	–	–	9.2	–	23	14
SMILES	ADAM10 inh	PLC-beta3 inh	proKLK7 act	ADAM17 inh	PLCg1 inh	ADAM10 ctr	ADAM17 confirm
O=C(Cn1nnc(-c2ccncc2)n1)Nc1ccc(F)cc1F	–	–	–	–	–	·	·
Oc1ccc(C[C@H]2CNC(=S)N2CC2CCCN2C[C@H](Cc2ccccc2)N2C[C@H](Cc3ccc(O)cc3)N(CCc3ccccc3)C2=S)cc1 (stereo partly drawn)	–	–	–	10	–	44	22
CC(C)[C@H](NS(=O)(=O)c1ccccc1)C(=O)OCC(=O)NC(=O)NC1CCCCC1	–	–	–	–	–	·	·
Cc1cnc(C(=O)N(c2ccc(N3CCOCC3)cc2)C2C(=O)Nc3ccccc3N=C2c2ccc3c(c2)OCO3)cn1 (stereo not drawn)	–	–	–	11	–	–	9.8
COc1ccc(N/N=C(\C#N)C(=N)N2CCOCC2)cc1	–	–	–	8.8	–	–	–
CCOc1c(OC(C)=O)ccc(/C=C/c2ccc3cccc(OC)c3n2)c1[N+](=O)[O-]	–	–	–	9.0	–	24	16
O=C(CN1CCN(Cc2ccc(Cl)cc2)C1=O)NCCCN1CCN(c2ccc(F)cc2)CC1	–	–	–	–	–	·	·
CN(C(=O)CCN1CCCO1)C1CCCN(Cc2ccccc2F)C1 (stereo not drawn)	–	–	–	9.0	–	–	–
Cc1ccc(S(=O)(=O)NN2C(=O)c3ccccc3NC2c2ccco2)cc1 (stereo not drawn)	–	–	–	–	–	·	·
CCOC(=O)c1sc(NC(=O)Nc2ccccc2)cc1C	–	–	–	9.2	–	–	–
Cc1ccc(O)c(-c2cc(C(=O)Nc3ccc(S(=O)(=O)N4CC(C)OC(C)C4)cc3)[nH]n2)c1 (stereo not drawn)	–	–	–	9.2	–	–	9.4
CCN1C(=O)C(CC(=O)Nc2ccc(OC)cc2)N(Cc2cccnc2)C1=S (stereo not drawn)	–	–	–	–	–	·	·
CC(=O)Nc1ccc(SC[C@H](CC(C)C)N2CCN(CCc3ccccc3)CCC2=O)cc1	–	–	–	9.0	–	–	–
CCCCOCCCNC(=O)C[C@H]1C[C@@]2(C(=O)OC)C(=C[C@H](C(C)(C)C)O[C@@H]2C)N(Cc2ccc3c(c2)OCO3)C1=O	–	–	–	–	–	·	·
CC(=O)Nc1ccc(Sc2ncnc3scc(-c4ccccc4)c23)cc1	–	–	–	10	–	–	10.0
Cc1ccc(S(=O)(=O)N2CCC(C(=O)Nc3ccc(S(=O)(=O)N4CCCC4)cc3)CC2)cc1	–	–	–	13	–	21	11
OC(c1ccccc1)(c1ccccc1)C1CCN(CCCNc2cccc(Br)c2)CC1	–	–	–	–	–	·	·
Cc1ccc(NC(=O)C2(S(=O)(=O)c3ccc(Cl)cc3)CC2)c(Br)c1	–	–	–	–	–	·	·
CC(C)C[C@H]1CNC(=S)N1C[C@H]1CCCN1C[C@H](Cc1ccccc1)N1C[C@H](Cc2ccc(O)cc2)N(CCc2ccccc2)C1=S	–	–	–	9.5	–	–	9.5
O=C(Nc1cccc(-c2csc(-c3ccccc3)n2)c1)c1cccs1	–	–	–	9.8	–	–	12

Screening data (PubChem BioAssay)
